# CapD inh: CapD enzyme inhibition; purified CapD enzyme, fluorescence intensity read-out; stronger effect = lower value; z-score (no concentration beside the values); actives 0.23% (n = 140,000); in the data active = z-score mostly below about -2.9, no sharp cut-off; inactive = mostly above about -1.9
# Hits are given with their value; – = inactive. This excerpt belongs to a sample that is enriched for hits.
SMILES,CapD inh
CC(=O)Oc1ccc(-c2ccc(C(=O)O)cc2)cc1,–
Cc1ccc(C)n1-c1cccc(C(=O)O)c1,-8.55
N#Cc1ccc(Oc2sccc2[N+](=O)[O-])cc1,–
Oc1ccc(-c2nc3ccccc3[nH]2)cc1,–
C=CCc1ccc(O)c(OC)c1,-10
COC(=O)c1ccccc1-n1cnc2ccccc2c1=O,–
CCCN1CCC(N(C(=O)c2cccc(NC(=O)c3ccc(C(F)(F)F)cc3)c2)C2CC2)CC1,–
O=C(Oc1ccc(N(C(=O)c2ccccc2)S(=O)(=O)c2cccs2)cc1)c1ccccc1,–

# High-throughput results from PubChem.
